# Reference: ChEMBL document CHEMBL3433997, “St. Jude Leishmania screening dataset” (2016)
# Target: Hexose transporter 1 (Plasmodium falciparum) (UniProt O97467)
# Test: ST_JUDE_LEISH: Cytotoxicity at 2uM final concentration against transgenic Leishmania Mexicana promastigotes LmPfHT that are glucose transport deficient and complemented with the Plasmodium falciparum hexose transporter. Activity is measured by DNA content using SYBR green in vitro
# Type: functional
row,SMILES,inhibition
1,Cc1ccc(NC(=O)c2ccc(CN3CCCN(Cc4cccc(C#N)c4)CC3)cc2)cc1F,2.41%
2,Cc1cc(C(F)(F)F)n2nc(C(=O)N(C)Cc3cncn3Cc3ccc(F)cc3)cc2n1,1.29%
3,O=C(/C=C/c1ccc(Cl)cc1)NCCCCCN1CCCN(C(=O)Nc2ccc(Cl)c(C(F)(F)F)c2)CC1,2.68%
4,Cc1c(Cn2ncc(N3CC(C)NC(C)C3)c(Cl)c2=O)cccc1NC(=O)Nc1ccc(-c2ccccc2)cc1 (stereo not given),3.21%
5,CCOc1c(CNCCCNc2nc3ccccc3[nH]2)cc(Br)cc1OC,-3.13%
6,Cc1cccc2nc(-c3ccc(-c4cccc(CNCc5ccc(CN)cc5)c4)s3)[nH]c12,3.91%
7,CC1(C)NC(N)=NC(=N)N1OCc1cccc(Cl)c1Cl,3.75%
8,CC(C)c1ccc(O)cc1Nc1ccnc2ccc(C(F)(F)F)cc12,-0.72%
9,CC(C)[C@H]1CC[C@H](C)C[C@@H]1OC(=O)N[C@@H](Cc1ccc(O)cc1)C(=O)NC1CCN(Cc2ccc(OCCCN(C)C)cc2)C1 (stereo not given in full),3.96%
10,Cc1noc(-c2ccc3c(c2)CCN(CCC2CCC(NC(=O)c4cc5ccccc5[nH]4)CC2)CC3)n1 (stereo not given),2.28%
11,Cc1cc(C)c2nc(N3CCC(C(=O)NCCCN4CCC(N5CCCCC5)CC4)CC3)sc2c1,2.91%
12,CCC1(CC)N=C(N)N=C(N)C1c1ccc(Cl)c(Cl)c1 (stereo not given),0.07%
13,CN(CCN)Cc1ccc(-c2ccc(-c3nc4cc(C(F)(F)F)ccc4[nH]3)s2)cc1,14.8%
14,COc1ccc(CC(=O)Nc2ccc(-c3cccc(-c4nc5cccc(C)c5[nH]4)c3)cc2)cc1O,5.29%
15,CC(=O)Nc1cccc(C(=O)Nc2ccc(-c3ccc(-c4nc5cccc(C)c5[nH]4)s3)cc2)c1,1.16%
